In PubChem BioAssay (NCATS):
Records with an inconclusive call do not appear. A call without a number means that no potency is given here. Activity calls are given as the source filed them. Unless noted, calls follow the shape of the dose curve; as a rule, active = well fitted curve in the direction sought with a large enough effect; inconclusive = small, poorly fitted or top-dose-only effect, or another doubt; inactive = no such curve, though single readings can be large; an effect the other way counts as inactive or inconclusive.

What was measured:
[1] = Primary qHTS for inhibitors of La Crosse Virus (LACV) - induced cell death in SH-SY5Y cells (AID 1508616);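 also: top concentration of the series differs between compounds; higher means more rescue of cells from virus-induced death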
Outline: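 Screening measures cell viability in LACV-infected SH-SY5Y cultures. Compound was added before virus (0.01 MOI), and ATP was detected by luminescence 6 days later.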

[2] = biological target: Calcium and integrin-binding protein 1 (Homo sapiens) (UniProt Q99828); assay: Primary qHTS for Identification of Calcium Integrin Binding Protein 1 (CIB1) Competitor (AID 1508620); also: potency is read from the fitted curve at half-maximal effect
Sequence of Calcium and integrin-binding protein 1 (Homo sapiens) (Q99828 whole entry, looked up): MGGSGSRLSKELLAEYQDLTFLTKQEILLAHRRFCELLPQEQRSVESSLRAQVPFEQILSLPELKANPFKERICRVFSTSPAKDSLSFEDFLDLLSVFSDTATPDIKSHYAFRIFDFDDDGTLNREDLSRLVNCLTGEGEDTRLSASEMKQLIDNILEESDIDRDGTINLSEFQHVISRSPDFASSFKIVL
Outline: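 Fluorescence polarization competition: GST-tagged CIB1 (1 uM final) preincubated with compound 15 min at room temperature, then FITC-labelled alphaIIb peptide (100 nM final) added. After 15 min at room temperature, polarization read at Ex 480/Em 540.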

[3] = biological target: Cytochrome P450 2D6 (Homo sapiens) (UniProt P10635); assay: Cytochrome P450 family 2 subfamily D member 6 (CYP2D6) small molecule antagonists: luciferase biochemical (cell-free) qHTS assay (AID 1645840; active = well fitted curve in the direction sought with a large enough effect in the repeat runs; an effect the other way counts as inactive or inconclusive; also: nearly all actives have a fitted effect of over 55% in size; also: potency is read from the fitted curve at half-maximal effect)
Sequence of Cytochrome P450 2D6 (Homo sapiens) (P10635 whole entry, looked up): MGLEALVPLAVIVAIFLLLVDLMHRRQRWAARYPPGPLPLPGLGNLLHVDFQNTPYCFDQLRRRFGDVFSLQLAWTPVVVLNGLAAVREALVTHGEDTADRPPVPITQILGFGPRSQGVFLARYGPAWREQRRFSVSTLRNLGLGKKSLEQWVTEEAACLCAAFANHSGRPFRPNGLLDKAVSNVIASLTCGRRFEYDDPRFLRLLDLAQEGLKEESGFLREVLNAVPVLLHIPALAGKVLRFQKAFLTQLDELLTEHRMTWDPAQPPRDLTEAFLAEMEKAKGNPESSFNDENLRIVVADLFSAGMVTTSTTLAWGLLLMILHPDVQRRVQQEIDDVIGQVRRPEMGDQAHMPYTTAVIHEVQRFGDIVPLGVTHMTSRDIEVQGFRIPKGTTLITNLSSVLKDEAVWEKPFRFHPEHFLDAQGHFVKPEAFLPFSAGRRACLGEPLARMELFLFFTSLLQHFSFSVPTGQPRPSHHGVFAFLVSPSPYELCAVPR
Outline: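 P450-Glo CYP2D6 system: proluciferin substrate converted by enzyme to luciferin, read by luminescence proportional to activity. Enzyme-substrate mix with compound 10 min at room temperature, then NADPH regeneration 1 h before detection reagent.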

[4] = biological target: Cytochrome P450 2C9 (Homo sapiens) (UniProt P11712); assay: Cytochrome P450 family 2 subfamily C member 9 (CYP2C9) small molecule antagonists: luciferase biochemical (cell-free) qHTS assay (AID 1645842; active = well fitted curve in the direction sought with a large enough effect in the repeat runs; an effect the other way counts as inactive or inconclusive; also: nearly all actives have a fitted effect of over 55% in size; also: potency is read from the fitted curve at half-maximal effect)
Sequence of Cytochrome P450 2C9 (Homo sapiens) (P11712 whole entry, looked up): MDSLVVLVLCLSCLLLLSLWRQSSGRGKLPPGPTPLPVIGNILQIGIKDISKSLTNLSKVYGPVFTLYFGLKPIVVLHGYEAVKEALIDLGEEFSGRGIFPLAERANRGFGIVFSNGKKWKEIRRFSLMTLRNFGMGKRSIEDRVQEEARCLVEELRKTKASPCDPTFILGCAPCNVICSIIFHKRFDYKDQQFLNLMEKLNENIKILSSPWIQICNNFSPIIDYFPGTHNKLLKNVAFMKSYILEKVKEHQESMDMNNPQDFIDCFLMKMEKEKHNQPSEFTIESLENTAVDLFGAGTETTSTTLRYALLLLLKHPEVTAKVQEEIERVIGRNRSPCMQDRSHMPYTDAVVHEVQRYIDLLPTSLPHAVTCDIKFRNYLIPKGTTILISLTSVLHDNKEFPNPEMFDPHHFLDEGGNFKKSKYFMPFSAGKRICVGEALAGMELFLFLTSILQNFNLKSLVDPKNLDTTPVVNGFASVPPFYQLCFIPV
Outline: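 P450-Glo CYP2C9 system: proluciferin substrate with enzyme in mix containing 0.4% BSA, 10 min at room temperature, then NADPH regeneration solution added and incubated 1 h at 37C. Detection reagent stopped reaction; luminescence read after 20 min as RLU.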

[5] = Primary qHTS for small molecule stabilizers of the endoplasmic reticulum resident proteome: Secreted ER Calcium Modulated Protein (SERCaMP) assay (AID 1508630)
Outline: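 The SH-SY5Y reporter protocol was run at 3 concentrations up to 38.3 uM (primary) or 11 concentrations (follow-up): 16 h compound, 100 nM thapsigargin for 4 h, then extracellular luciferase luminescence.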

Papain (Carica papaya) = Papain (Carica papaya) (UniProt P00784); assay: Primary qHTS assay for inhibitors of the protease papain (AID 1645873);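 also: papain turnover of Z-FR-AMC read as the AMC fluorescence gain over 10 min; series mostly up to about 50 µM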
Sequence of Papain (Carica papaya) (P00784 whole entry, looked up): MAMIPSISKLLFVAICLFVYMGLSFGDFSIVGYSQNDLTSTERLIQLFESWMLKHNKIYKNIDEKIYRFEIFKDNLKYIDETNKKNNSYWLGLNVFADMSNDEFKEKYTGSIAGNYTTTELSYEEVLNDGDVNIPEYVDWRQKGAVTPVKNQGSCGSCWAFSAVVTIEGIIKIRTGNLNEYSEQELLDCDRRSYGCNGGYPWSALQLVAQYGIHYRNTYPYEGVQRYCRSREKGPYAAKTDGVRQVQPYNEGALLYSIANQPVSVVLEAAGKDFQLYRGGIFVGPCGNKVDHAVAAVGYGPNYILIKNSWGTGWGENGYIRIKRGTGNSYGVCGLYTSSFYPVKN

[6] = A High-Content qHTS Against Drug Library for the Identification of Small Molecules that Inhibit DYT1 Early Onset Primary Dystonia-Associated Cell Pathology (AID 1645839; calls by dose curve; also: series mostly up to about 46 µM)
Outline: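 Cells were seeded and left for 24 h, then dosed with compound alongside tetracycline induction of mutant EGFP-TorsinA. They were incubated for 48 h, fixed in 4% paraformaldehyde, permeabilized and imaged for mislocalization (%pathology) and cell count.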

[7] = Primary qHTS for inhibitors of nuclear receptor binding SET domain protein 2 (NSD2) in an isogenic RCH-ACV NSD2 p.E1099K mutant (9B) (AID 1645876); also: nearly all actives have a fitted effect of over 70% in size
[8] = Primary qHTS for inhibitors of nuclear receptor binding SET domain protein 2 (NSD2) in an RCH-ACV wild type WT cells (2C) (AID 1645877); also: nearly all actives have a fitted effect of over 70% in size
[9] = Confirmatory qHTS for small molecule stabilizers of the endoplasmic reticulum resident proteome: Secreted ER Calcium Modulated Protein (SERCaMP) assay (AID 1508628); also: series mostly up to about 76 µM; nearly all actives have a fitted effect of over 40% in size
Outline: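 GLuc-SERCaMP-expressing SH-SY5Y cells, pretreated 16 h with compound, are challenged with thapsigargin to empty ER calcium stores; after 4 h, coelenterazine is added directly to the medium and luminescence is imaged.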

[10] = Counterscreen qHTS for small molecule stabilizers of the endoplasmic reticulum resident proteome: GLuc-NoTag assay (AID 1508627);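 also: SH-SY5Y cells given compound then 100 nM thapsigargin to empty ER calcium; series mostly up to about 76 µM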
Outline: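 Counterscreen line: SH-SY5Y-GLuc-NoTag. Seed, 5 h; compound, 19 h; thapsigargin 100 nM, 4 h; 37C/5% CO2. Readout: secreted GLuc luminescence, coelenterazine 0.07x final, no lysis.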

[11] = biological target: Rap guanine nucleotide exchange factor 3 (Homo sapiens) (UniProt O95398); assay: Confirmatory qHTS for antagonist of cAMP-regulated guanine nucleotide exchange factor 3 (EPAC1) (AID 1645880); also: potency is read from the fitted curve at half-maximal effect; nearly all actives have a fitted effect of over 55% in size
Sequence of Rap guanine nucleotide exchange factor 3 (Homo sapiens) (O95398 whole entry, looked up): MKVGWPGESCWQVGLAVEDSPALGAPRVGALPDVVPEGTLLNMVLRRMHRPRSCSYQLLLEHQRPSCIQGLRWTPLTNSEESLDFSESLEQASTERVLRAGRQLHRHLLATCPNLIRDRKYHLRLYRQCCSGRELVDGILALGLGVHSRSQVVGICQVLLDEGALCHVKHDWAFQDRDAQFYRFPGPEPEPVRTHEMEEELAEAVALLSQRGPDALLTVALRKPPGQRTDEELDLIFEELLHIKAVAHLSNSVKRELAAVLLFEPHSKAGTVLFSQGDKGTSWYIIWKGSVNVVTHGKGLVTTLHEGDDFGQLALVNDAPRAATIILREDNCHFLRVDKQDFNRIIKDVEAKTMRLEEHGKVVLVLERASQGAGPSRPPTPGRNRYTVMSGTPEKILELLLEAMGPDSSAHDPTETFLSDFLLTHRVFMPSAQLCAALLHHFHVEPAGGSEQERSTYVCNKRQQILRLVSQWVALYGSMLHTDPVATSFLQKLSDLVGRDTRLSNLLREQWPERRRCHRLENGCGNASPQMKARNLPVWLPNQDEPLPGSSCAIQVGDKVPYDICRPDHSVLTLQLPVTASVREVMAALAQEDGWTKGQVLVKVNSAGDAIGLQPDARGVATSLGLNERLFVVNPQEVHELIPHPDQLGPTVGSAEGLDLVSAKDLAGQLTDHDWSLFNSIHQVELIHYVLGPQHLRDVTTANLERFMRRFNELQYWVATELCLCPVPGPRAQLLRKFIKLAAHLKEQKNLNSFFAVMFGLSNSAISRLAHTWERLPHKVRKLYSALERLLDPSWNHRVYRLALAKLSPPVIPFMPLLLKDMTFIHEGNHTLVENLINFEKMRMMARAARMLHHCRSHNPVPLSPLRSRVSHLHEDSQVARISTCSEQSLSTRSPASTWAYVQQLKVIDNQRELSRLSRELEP
Outline: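 Released BODIPY-GDP fluoresces less than Rap1-bound BODIPY-GDP; the signal is followed at 480/540 nm at 5-min intervals over 30 min, after 5 min at room temperature. Reactions contain 100 nM EPAC1, 250 nM RAP1B-BODIPY-GDP and 50 uM GDP; results are normalized to ATA and DMSO.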

[12] = biological target: Rap guanine nucleotide exchange factor 3 (Homo sapiens) (UniProt O95398); assay: Confirmatory qHTS for agonist of cAMP-regulated guanine nucleotide exchange factor 3 (EPAC1) (AID 1645881);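 also: EPAC1 catalysed release of BODIPY-GDP from Rap1B seen as fluorescence loss; nearly all actives have a fitted effect of over 75% in size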
[13] = biological target: Rap guanine nucleotide exchange factor 4 (Homo sapiens) (UniProt Q8WZA2); assay: Confirmatory qHTS for agonist of cAMP-regulated guanine nucleotide exchange factor 4 (EPAC2) (AID 1645884);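 also: nucleotide exchange releases bodipy-GDP from Rap1 and this lowers its fluorescence; nearly all actives have a fitted effect of over 65% in size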
Sequence of Rap guanine nucleotide exchange factor 4 (Homo sapiens) (Q8WZA2 whole entry, looked up): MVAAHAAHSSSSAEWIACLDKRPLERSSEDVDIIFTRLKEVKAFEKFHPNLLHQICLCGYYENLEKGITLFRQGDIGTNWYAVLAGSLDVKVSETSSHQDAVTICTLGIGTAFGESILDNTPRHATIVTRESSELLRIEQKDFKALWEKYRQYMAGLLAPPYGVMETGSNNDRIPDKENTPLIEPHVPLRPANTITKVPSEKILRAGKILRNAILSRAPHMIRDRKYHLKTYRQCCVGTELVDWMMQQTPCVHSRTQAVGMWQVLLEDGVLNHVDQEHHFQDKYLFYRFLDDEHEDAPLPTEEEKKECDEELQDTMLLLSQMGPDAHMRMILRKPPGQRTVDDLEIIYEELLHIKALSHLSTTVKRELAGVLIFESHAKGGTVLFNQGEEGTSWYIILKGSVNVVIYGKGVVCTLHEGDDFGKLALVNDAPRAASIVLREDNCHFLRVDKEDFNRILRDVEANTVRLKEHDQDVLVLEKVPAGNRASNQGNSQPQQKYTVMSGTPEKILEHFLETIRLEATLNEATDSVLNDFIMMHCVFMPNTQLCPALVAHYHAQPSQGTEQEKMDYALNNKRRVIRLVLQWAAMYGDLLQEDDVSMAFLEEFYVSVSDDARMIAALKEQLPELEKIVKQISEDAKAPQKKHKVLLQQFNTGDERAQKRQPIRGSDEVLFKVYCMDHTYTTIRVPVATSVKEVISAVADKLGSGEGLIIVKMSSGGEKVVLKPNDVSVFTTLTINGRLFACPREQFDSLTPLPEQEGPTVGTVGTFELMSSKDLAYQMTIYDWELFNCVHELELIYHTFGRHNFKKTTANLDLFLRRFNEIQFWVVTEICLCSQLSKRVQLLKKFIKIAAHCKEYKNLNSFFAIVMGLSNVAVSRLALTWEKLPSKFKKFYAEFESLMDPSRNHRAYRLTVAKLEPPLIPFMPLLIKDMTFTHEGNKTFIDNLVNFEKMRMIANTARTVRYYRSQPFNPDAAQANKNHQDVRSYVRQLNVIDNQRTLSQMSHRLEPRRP

[14] = biological target: Calcium and integrin-binding protein 1 (Homo sapiens) (UniProt Q99828); assay: Validation qHTS for Identification of Calcium Integrin Binding protein 1 (CIB1) Competitor (AID 1508618)
Outline: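 In this qHTS validation, the LOPAC set (up to 114 uM) was tested for blocking CIB1 binding to a fluorescein-tagged alphaIIb peptide, with FP detection at 480/540 nm.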

[15] = biological target: Cytochrome P450 3A4 (Homo sapiens) (UniProt P08684); assay: Cytochrome P450 family 3 subfamily A member 4 (CYP3A4) small molecule antagonists: luciferase qHTS assay (AID 1645841; active = well fitted curve in the direction sought with a large enough effect in the repeat runs; an effect the other way counts as inactive or inconclusive; also: nearly all actives have a fitted effect of over 45% in size)
Sequence of Cytochrome P450 3A4 (Homo sapiens) (P08684 whole entry, looked up): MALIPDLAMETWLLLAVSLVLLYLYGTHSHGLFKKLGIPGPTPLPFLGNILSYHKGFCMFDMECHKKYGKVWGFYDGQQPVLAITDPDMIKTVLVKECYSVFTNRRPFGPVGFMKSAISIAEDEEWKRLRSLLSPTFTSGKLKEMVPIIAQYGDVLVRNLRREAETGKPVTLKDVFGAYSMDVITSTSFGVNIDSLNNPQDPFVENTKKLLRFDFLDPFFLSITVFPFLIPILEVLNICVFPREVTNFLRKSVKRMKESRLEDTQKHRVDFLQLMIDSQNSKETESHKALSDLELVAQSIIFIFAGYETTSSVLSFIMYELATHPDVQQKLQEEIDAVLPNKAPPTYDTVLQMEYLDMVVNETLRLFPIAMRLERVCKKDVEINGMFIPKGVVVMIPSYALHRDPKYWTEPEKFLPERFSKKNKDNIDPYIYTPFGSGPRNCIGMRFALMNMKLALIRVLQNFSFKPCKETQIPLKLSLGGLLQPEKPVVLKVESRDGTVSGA
Outline: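 P450-Glo CYP3A4 enzyme with proluciferin substrate preincubated 10 min with compound at room temperature, then NADPH regeneration 1 h. Luciferin detection reagent added for 20 min; luminescence recorded. Ketoconazole positive control.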

Question: For `NC(=O)C(c1ccccc1)(c1ccccc1)[C@@H]1CCN(CCc2ccc3c(c2)CCO3)C1`, which Potency [1] is on record?
Answer: inactive

Question: What about the Potency [2] of the same compound?
Answer: inactive

Question: And the Potency [3]?
Answer: 0.617 µM (active)

Question: And the Potency [4]?
Answer: inactive

Question: For `O=C(O)c1cc(=O)c2ccccc2[nH]1`, which Potency [1] is on record?
Answer: inactive

Question: What about the Potency [5] of the same compound?
Answer: inactive

Question: What about the Potency (Papain (Carica papaya)) of the same compound?
Answer: inactive

Question: For `Nc1ccc(C(=O)O)c(O)c1`, which Potency [1] is on record?
Answer: inactive

Question: And the Potency [2]?
Answer: inactive

Question: What about the Potency [6] of the same compound?
Answer: inactive

Question: What about the Potency [3] of the same compound?
Answer: inactive

Question: What about the Potency [4] of the same compound?
Answer: inactive

Question: What about the Potency [7] of the same compound?
Answer: inactive

Question: And the Potency [8]?
Answer: inactive

Question: With `CNCC[C@H](Oc1ccc(C(F)(F)F)cc1)c1ccccc1` as the compound, how does the Potency [1] read?
Answer: inactive

Question: What about the Potency [9] of the same compound?
Answer: inactive

Question: And the Potency [5]?
Answer: inactive

Question: And the Potency (Papain (Carica papaya))?
Answer: inactive

Question: With `O=C(O)[C@@H]1C[C@@H](C(=O)O)N1` as the compound, how does the Potency [1] read?
Answer: inactive

Question: What about the Potency [5] of the same compound?
Answer: inactive

Question: Which Potency [1] does the source give for `CN(C)[C@@H]1C(=O)C(C(=O)NCN2CCCC2)=C(O)[C@@]2(O)C(=O)C3=C(O)c4c(O)cccc4[C@@](C)(O)C3C[C@@H]12` (stereo not given in full) here?
Answer: inactive

Question: And the Potency [5]?
Answer: inactive

Question: And the Potency [6]?
Answer: inactive

Question: What about the Potency [4] of the same compound?
Answer: inactive

Question: With `O=C(Nc1ccccc1)c1cc([N+](=O)[O-])ccc1Cl` as the compound, how does the Potency [10] read?
Answer: inactive

Question: What about the Potency [9] of the same compound?
Answer: inactive

Question: With `C[N+]1(C)C2CC(OC(=O)[C@H](CO)c3ccccc3)CC1C1OC12` (stereo not given in full) as the compound, how does the Potency [10] read?
Answer: inactive

Question: And the Potency [9]?
Answer: inactive

Question: For `O=Cc1ccc(O)c(O)c1O`, which Potency [6] is on record?
Answer: inactive

Question: For `CC1(C)S[C@@H]2[C@H](NC(=O)[C@H](N)c3ccccc3)C(=O)N2[C@H]1C(=O)O`, which Potency [6] is on record?
Answer: inactive

Question: For `Brc1c(Br)c(Br)c2n[nH]nc2c1Br`, which Potency [11] is on record?
Answer: 55.9 µM (active)

Question: And the Potency [12]?
Answer: inactive

Question: And the Potency [13]?
Answer: inactive

Question: For `CC[C@H]1OC(=O)[C@H](C)[C@@H](O[C@H]2C[C@@](C)(OC)[C@@H](O)[C@H](C)O2)[C@H](C)[C@@H](O[C@@H]2O[C@H](C)C[C@H](NC)[C@H]2O)[C@](C)(O)C[C@@H](C)CN(C)[C@H](C)[C@@H](O)[C@]1(C)O`, which outcome [14] is on record?
Answer: inactive

Question: And the Potency (Papain (Carica papaya))?
Answer: inactive

Question: Which results are given for `Cc1ccc(O)c(-n2nc3ccccc3n2)c1`?
Answer: Potency [2]: inactive; Potency [5]: inactive; Potency [6]: inactive; Potency [4]: 4.36 µM (active); Potency [7]: inactive; Potency [8]: inactive

Question: With `S=c1[nH]c(-c2ccccc2)cn1-c1ccccc1` as the compound, how does the outcome [14] read?
Answer: inactive

Question: What about the Potency (Papain (Carica papaya)) of the same compound?
Answer: inactive

Question: For `Cc1cn([C@H]2CC(N=[N+]=[N-])[C@@H](CO)O2)c(=O)[nH]c1=O` (stereo not given in full), which outcome [14] is on record?
Answer: inactive

Question: And the Potency (Papain (Carica papaya))?
Answer: inactive

Question: Which outcome [14] does the source give for `Nc1nc2ccc(Cl)cc2n2c(-c3ccccc3)nnc12` here?
Answer: inactive

Question: What about the Potency (Papain (Carica papaya)) of the same compound?
Answer: inactive

Question: For `COc1cc(OC)cc(-c2cc3cnc(N)nc3nc2NC(=O)NC(C)(C)C)c1`, which outcome [14] is on record?
Answer: inactive

Question: And the Potency (Papain (Carica papaya))?
Answer: inactive

Question: Which outcome [14] does the source give for `COc1ccc(C(=O)/C(Cc2cc(OC)c(OC)c(OC)c2)=C(\C(=O)O)c2ccc3c(c2)OCO3)cc1` here?
Answer: inactive

Question: What about the Potency (Papain (Carica papaya)) of the same compound?
Answer: inactive

Question: Which results are given for `CO[C@H]1O[C@@H]2O[C@]3(C)CC[C@@H]4[C@@H](C)CC[C@H]([C@H]1C)[C@]24OO3`?
Answer: outcome [14]: inactive; Potency (Papain (Carica papaya)): inactive

Question: With `CCCC(=O)OC[C@@H](OC(=O)CCC)[C@@H](OC(=O)CCC)[C@H](Cn1c2nc(=O)[nH]c(=O)c-2nc2cc(C)c(C)cc21)OC(=O)CCC` as the compound, how does the Potency [2] read?
Answer: 2.82 µM (active)

Question: And the Potency [3]?
Answer: 7.76 µM (active)

Question: What does the source list for `O=[N+]([O-])c1ccc(CNc2nc(NCc3cccc(C(F)(F)F)c3)nc3nc[nH]c23)cc1`?
Answer: Potency [2]: inactive; Potency [4]: 1.07 µM (active); Potency (Papain (Carica papaya)): inactive

Question: For `CCOC(=O)c1ccccc1O`, which Potency [2] is on record?
Answer: inactive

Question: What about the Potency [6] of the same compound?
Answer: inactive

Question: And the Potency [3]?
Answer: inactive

Question: What about the outcome [15] of the same compound?
Answer: inactive

Question: What about the Potency [4] of the same compound?
Answer: inactive

Question: And the Potency [7]?
Answer: inactive

Question: And the Potency [8]?
Answer: inactive
